{"source": "the supplement of paper PMC8728848", "binders": {"B1": {"name": "Annexin-A1 (Mus musculus), P10107 (protein)", "chain": "MAMVSEFLKQARFLENQEQEYVQAVKSYKGGPGSAVSPYPSFNVSSDVAALHKAIMVKGVDEATIIDILTKRTNAQRQQIKAAYLQENGKPLDEVLRKALTGHLEEVVLAMLKTPAQFDADELRGAMKGLGTDEDTLIEILTTRSNEQIREINRVYREELKRDLAKDITSDTSGDFRKALLALAKGDRCQDLSVNQDLADTDARALYEAGERRKGTDVNVFTTILTSRSFPHLRRVFQNYGKYSQHDMNKALDLELKGDIEKCLTTIVKCATSTPAFFAEKLYEAMKGAGTRHKALIRIMVSRSEIDMNEIKVFYQKKYGISLCQAILDETKGDYEKILVALCGGN"}}, "experiment_in_all_cases": "glycan array binding signal (z-score within array); higher = stronger binding", "conditions_in_all_cases": "glycan notation: IUPAC condensed, linker removed", "key": {"Fuc(a1-2)Gal(b1-4)Glc6S": {"molecular_target": "Fuc(a1-2)Gal(b1-4)Glc6S", "in_short": "(§1)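 Arrays were curated from the Consortium for Functional Glycomics database, 3228 in total, and kept only where the protein sequence was available. Binding is expressed as a within-array Z-score. This score was averaged across arrays of the same protein sequence at different concentrations or buffers and across linkers, and negative values can be read as non-binding.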"}, "[1]": {"molecular_target": "Fuc(a1-2)[Gal(a1-3)]Gal(b1-4)GlcNAc", "in_short": "as §1"}, "[2]": {"molecular_target": "Fuc(a1-3)[Gal3S(b1-4)]Glc", "in_short": "as §1"}, "[3]": {"molecular_target": "Gal(b1-3)GalNAc(b1-3)Gal(b1-4)Glc", "in_short": "as §1"}, "[4]": {"molecular_target": "Gal(b1-3)[Neu5Ac(a2-6)]GalNAc", "in_short": "as §1"}, "Gal3S(b1-4)Glc6S": {"molecular_target": "Gal3S(b1-4)Glc6S", "in_short": "as §1"}, "Gal3S(b1-4)GlcNAc6S": {"molecular_target": "Gal3S(b1-4)GlcNAc6S", "in_short": "as §1"}, "Gal3S6S(b1-4)GlcNAc6S": {"molecular_target": "Gal3S6S(b1-4)GlcNAc6S", "in_short": "as §1"}, "Gal4S6S(b1-4)GlcNAc": {"molecular_target": "Gal4S6S(b1-4)GlcNAc", "in_short": "as §1"}, "Gal6S(b1-4)Glc6S": {"molecular_target": "Gal6S(b1-4)Glc6S", "in_short": "as §1"}, "GlcA(b1-6)Gal": {"molecular_target": "GlcA(b1-6)Gal", "in_short": "as §1"}, "[5]": {"molecular_target": "GlcNAc(b1-3)Gal(b1-3)GalNAc", "in_short": "as §1"}, "[6]": {"molecular_target": "GlcNAc(b1-3)[GlcNAc(b1-6)]Gal(b1-4)GlcNAc", "in_short": "as §1"}, "[7]": {"molecular_target": "GlcNAc(b1-3)[GlcNAc(b1-6)]GlcNAc", "in_short": "as §1"}, "[8]": {"molecular_target": "GlcNAc(b1-4)Gal(b1-4)GlcNAc", "in_short": "as §1"}, "Man(a1-3)[Man(a1-6)]Man": {"molecular_target": "Man(a1-3)[Man(a1-6)]Man", "in_short": "as §1"}, "[9]": {"molecular_target": "Man(a1-3)[Man(a1-6)]Man(a1-6)[Man(a1-3)]Man(b1-4)GlcNAc(b1-4)GlcNAc", "in_short": "as §1"}, "[10]": {"molecular_target": "Neu5Ac(a2-3)Gal(b1-3)GalNAc", "in_short": "as §1"}, "[11]": {"molecular_target": "Neu5Ac(a2-3)Gal6S(b1-4)GlcNAc", "in_short": "as §1"}, "[12]": {"molecular_target": "Neu5Gc(a2-3)Gal(b1-4)[Fuc(a1-4)]GlcNAc", "in_short": "as §1"}}, "note": "Only a selection was taken, and the strongest signals are over-represented in it overall."}
{"binder": "B1", "values": [{"measurement": "glycan array binding signal (z-score)", "setting": "Fuc(a1-2)Gal(b1-4)Glc6S", "value": 1.79}, {"measurement": "glycan array binding signal (z-score)", "setting": "[1]", "value": -0.684}, {"measurement": "glycan array binding signal (z-score)", "setting": "[2]", "value": -0.177}, {"measurement": "glycan array binding signal (z-score)", "setting": "[3]", "value": -0.151}, {"measurement": "glycan array binding signal (z-score)", "setting": "[4]", "value": -0.343}, {"measurement": "glycan array binding signal (z-score)", "setting": "Gal3S(b1-4)Glc6S", "value": 3.21}, {"measurement": "glycan array binding signal (z-score)", "setting": "Gal3S(b1-4)GlcNAc6S", "value": 1.83}, {"measurement": "glycan array binding signal (z-score)", "setting": "Gal3S6S(b1-4)GlcNAc6S", "value": 7.38}, {"measurement": "glycan array binding signal (z-score)", "setting": "Gal4S6S(b1-4)GlcNAc", "value": 1.13}, {"measurement": "glycan array binding signal (z-score)", "setting": "Gal6S(b1-4)Glc6S", "value": 3.55}, {"measurement": "glycan array binding signal (z-score)", "setting": "GlcA(b1-6)Gal", "value": 0.482}, {"measurement": "glycan array binding signal (z-score)", "setting": "[5]", "value": -0.049}, {"measurement": "glycan array binding signal (z-score)", "setting": "[6]", "value": -0.758}, {"measurement": "glycan array binding signal (z-score)", "setting": "[7]", "value": -0.452}, {"measurement": "glycan array binding signal (z-score)", "setting": "[8]", "value": -0.318}, {"measurement": "glycan array binding signal (z-score)", "setting": "Man(a1-3)[Man(a1-6)]Man", "value": -0.165}, {"measurement": "glycan array binding signal (z-score)", "setting": "[9]", "value": -0.176}, {"measurement": "glycan array binding signal (z-score)", "setting": "[10]", "value": -0.573}, {"measurement": "glycan array binding signal (z-score)", "setting": "[11]", "value": -0.076}, {"measurement": "glycan array binding signal (z-score)", "setting": "[12]", "value": -0.436}]}
